Measurements published in PubChem BioAssay.
For part of these data: Measured potencies and affinities stand elsewhere. Active and inactive are the calls of the source.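 How the source made its calls, unless noted: active means signal rise over 3 SD above mean of control wells given weak agonist, in both repeats and first screen; inactive means the rest.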

Tests used:
[1] = system: TRPC4 beta (transient receptor potential cation channel C4), mouse; experiment: TRPC4 cation channel opening, retest – cell-based, Fluo4 calcium, HEK293 TRPC4beta/mu-opioid, duplicates, 10 µM, confirmation (AID 2426;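 active means fluorescence ratio normalized to control raised more than 50% in primary screen plus both repeat runs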;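 on activation: percent rise of integrated ratio over buffer wells lacking compound which define 0%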); conditions: Fluo4 calcium fluorescence, at 10 µM; active compounds read high
[2] = system: transient receptor potential cation channel C4 beta (TRPC4), mouse; experiment: TRPC4 cation channel opening, second retest – cell-based, second round, Fluo4, HEK293 TRPC4beta/mu-opioid, 1 µM, confirmation (AID 2461;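 active means primary screen active and over 50% activation in each of two duplicate runs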;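 on activation: 0% = wells without test compound as baseline of integrated fluorescence ratio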); conditions: Fluo4 calcium fluorescence, at 1 µM; active compounds read high
[3] = system: TRPC4 (transient receptor potential cation channel C4 beta), mouse; experiment: potentiation of DAMGO EC20 TRPC4 response – cell-based, second round, Fluo-4, HEK293 TRPC4beta/mu-opioid, 1 µM, confirmation (AID 2554;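 active means primary screen hit whose fluorescence ratio, in both repeats, exceeds the weak agonist control mean by 3 SD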); conditions: DAMGO EC20, Fluo-4 calcium flux, at 1 µM; active compounds read high
[4] = system: TRPC4 beta (transient receptor potential cation channel C4), mouse; experiment: potentiation of DAMGO EC20 TRPC4 response – cell-based, Fluo-4, HEK293 TRPC4beta/mu-opioid, confirmation (AID 2555;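 active means primary screen hit whose calcium fluorescence ratio, in both repeats, exceeds the weak agonist control mean by 3 SD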); conditions: DAMGO EC20, Fluo-4 calcium flux, at 10 µM; active compounds read high
[5] = target: Short transient receptor potential channel 4 (Mus musculus) (UniProt Q9QUQ5); experiment: blockers of DAMGO-evoked TRPC4 calcium flux – cell-based, Fluo4, HEK293 TRPC4beta/mu-opioid, confirmation (AID 2636;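 active means calcium signal cut by more than 3 SD below the full-agonist control yet still positive, in both repeats and the earlier primary screen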); conditions: at 10 µM; active compounds read high
Short transient receptor potential channel 4 (Mus musculus), sequence (Q9QUQ5 whole entry, looked up): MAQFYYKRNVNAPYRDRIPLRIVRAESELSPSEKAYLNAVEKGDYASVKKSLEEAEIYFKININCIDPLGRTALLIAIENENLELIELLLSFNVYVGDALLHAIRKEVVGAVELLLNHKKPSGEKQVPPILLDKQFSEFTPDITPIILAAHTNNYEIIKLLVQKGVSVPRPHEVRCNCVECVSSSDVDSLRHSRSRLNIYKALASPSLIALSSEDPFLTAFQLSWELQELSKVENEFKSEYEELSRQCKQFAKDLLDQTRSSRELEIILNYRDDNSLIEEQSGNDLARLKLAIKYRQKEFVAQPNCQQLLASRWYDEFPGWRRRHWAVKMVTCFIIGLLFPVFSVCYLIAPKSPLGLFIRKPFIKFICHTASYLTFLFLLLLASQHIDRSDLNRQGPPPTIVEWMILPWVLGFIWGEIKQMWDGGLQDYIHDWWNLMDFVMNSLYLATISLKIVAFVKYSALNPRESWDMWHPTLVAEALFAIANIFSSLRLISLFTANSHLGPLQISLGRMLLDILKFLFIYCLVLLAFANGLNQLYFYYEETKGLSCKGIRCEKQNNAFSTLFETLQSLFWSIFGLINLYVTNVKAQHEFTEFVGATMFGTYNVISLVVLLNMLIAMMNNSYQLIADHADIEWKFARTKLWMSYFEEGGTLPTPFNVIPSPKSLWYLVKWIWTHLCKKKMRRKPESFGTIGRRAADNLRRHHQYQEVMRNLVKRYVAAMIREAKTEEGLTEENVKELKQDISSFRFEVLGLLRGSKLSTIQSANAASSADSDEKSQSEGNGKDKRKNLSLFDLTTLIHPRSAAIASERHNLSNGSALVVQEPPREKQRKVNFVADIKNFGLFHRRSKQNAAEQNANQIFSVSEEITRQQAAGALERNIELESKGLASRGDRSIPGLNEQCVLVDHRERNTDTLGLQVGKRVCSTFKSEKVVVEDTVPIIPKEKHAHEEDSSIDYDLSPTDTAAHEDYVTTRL

[6] = target: Short transient receptor potential channel 4 (Mus musculus) (UniProt Q9QUQ5); experiment: blockers of DAMGO-evoked TRPC4 calcium flux – cell-based, second round, Fluo4, HEK293 TRPC4beta/mu-opioid, 1 µM, confirmation (AID 2637;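 active means calcium signal ratio cut to more than 3 SD under the fully stimulated control mean yet still positive, in both repeats and the primary screen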); conditions: at 1 µM; active compounds read high
[7] = target: Short transient receptor potential channel 4 (Mus musculus) (UniProt Q9QUQ5); experiment: potentiation of DAMGO-evoked TRPC4 calcium signal – cell-based, HEK293 TRPC4/mu-opioid, Fluo-4 calcium, EC20 DAMGO, dose response (AID 434941;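 active means earlier screen potentiator hit that boosts the TRPC4 ion channel at some dose, with a dose response; inactive means no potentiation, no dose response, or not a prior hit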;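 further: calcium entry triggered by an EC20 dose of DAMGO at the co-expressed mu-opioid receptor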); conditions: HEK293 TRPC4/mu-opioid cells, Fluo-4 calcium fluorescence; series mostly up to 20 µM
[8] = target: Short transient receptor potential channel 4 (Mus musculus) (UniProt Q9QUQ5); experiment: block of DAMGO-driven TRPC4 calcium entry – cell-based, HEK293 TRPC4/mu-opioid, Fluo-4 calcium, dose response (AID 434942;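 active means primary screen inhibitor hit that blocks the TRPC4 channel at some tested dose, yielding a dose curve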); conditions: HEK293 TRPC4/mu-opioid cells, DAMGO-evoked Fluo-4 calcium ratio; series mostly up to 20 µM
[9] = target: Short transient receptor potential channel 6 (Mus musculus) (UniProt Q61143); experiment: TRPC6 blockade by TRPC4 inhibitor hits – cell-based, HEK293, membrane potential dye, duplicate, selectivity assay for TRPC4 inhibitor project, confirmation (AID 434948;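 active means active in primary screen and both duplicates, each dropping signal beyond three positive-control SD with fluorescence still positive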); conditions: HEK293 TRPC6, membrane potential dye fluorescence, at 10 µM, stimulated with maximal-effect acetylcholine; active compounds read high
Short transient receptor potential channel 6 (Mus musculus), sequence (Q61143 whole entry, looked up): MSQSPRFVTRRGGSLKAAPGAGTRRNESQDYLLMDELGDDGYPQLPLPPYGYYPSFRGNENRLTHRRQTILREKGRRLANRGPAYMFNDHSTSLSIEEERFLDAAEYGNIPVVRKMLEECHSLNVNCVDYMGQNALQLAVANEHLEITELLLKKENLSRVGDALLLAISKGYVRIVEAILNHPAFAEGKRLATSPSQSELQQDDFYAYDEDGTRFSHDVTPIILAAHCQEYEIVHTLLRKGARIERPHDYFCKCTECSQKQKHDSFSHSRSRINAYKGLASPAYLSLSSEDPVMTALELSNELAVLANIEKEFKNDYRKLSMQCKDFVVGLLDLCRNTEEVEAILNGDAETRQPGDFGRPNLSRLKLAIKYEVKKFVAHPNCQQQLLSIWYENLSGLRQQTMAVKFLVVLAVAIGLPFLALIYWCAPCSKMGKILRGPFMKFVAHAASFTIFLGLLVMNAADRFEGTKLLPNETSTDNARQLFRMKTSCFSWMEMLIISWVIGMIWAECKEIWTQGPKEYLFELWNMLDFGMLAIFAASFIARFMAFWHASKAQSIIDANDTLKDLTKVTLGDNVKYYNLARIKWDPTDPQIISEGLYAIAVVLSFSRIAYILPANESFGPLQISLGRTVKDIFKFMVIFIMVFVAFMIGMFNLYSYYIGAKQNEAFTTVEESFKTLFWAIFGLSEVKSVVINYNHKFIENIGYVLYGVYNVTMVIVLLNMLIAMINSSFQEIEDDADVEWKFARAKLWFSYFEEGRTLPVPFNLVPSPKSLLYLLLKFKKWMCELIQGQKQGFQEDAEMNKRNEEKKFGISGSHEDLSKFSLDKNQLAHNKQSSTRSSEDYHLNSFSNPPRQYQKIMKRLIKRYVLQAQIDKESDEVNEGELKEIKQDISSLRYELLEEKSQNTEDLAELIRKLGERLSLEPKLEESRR

[10] = target: Short transient receptor potential channel 6 (Mus musculus) (UniProt Q61143); experiment: TRPC6 opening by TRPC4 activator hits – cell-based, HEK293, membrane potential dye, duplicate, selectivity assay for TRPC4 activator project, confirmation (AID 434950;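 active means membrane potential signal rise above negative control mean plus 3 SD in both duplicates, also active in the earlier TRPC4 screen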;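 on activation: 0% = buffer only wells and 100% = acetylcholine maximal-effect wells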); conditions: HEK293 TRPC6, membrane potential fluorescence, at 10 µM; activation: active compounds read high; outcome: activation
[11] = target: Short transient receptor potential channel 6 (Mus musculus) (UniProt Q61143); experiment: positive modulators of mouse TRPC6 channel – HEK293 cells, membrane potential dye, duplicate, selectivity assay for TRPC4 potentiator project, confirmation (AID 434952;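 active means compound raising the membrane signal above positive-control mean plus 3 SD in both repeats, and a primary screen hit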); conditions: HEK293 TRPC6, membrane potential dye fluorescence, at 10 µM, maximal acetylcholine added after compound; active compounds read high
[12] = target: Short transient receptor potential channel 4 (Mus musculus) (UniProt Q9QUQ5); experiment: calcium flux activators in TRPC4/5HT1a cells, counter-screen for TRPC4 activator project, cell-based, second counter screen, HEK293 TRPC4/5HT1a, Fluo-4 (AID 434977;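 active means calcium signal rise above buffer-control mean plus 5 SD in both duplicates, and also a hit in the primary screen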;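 on activation: plate controls were assay buffer for no effect and maximal serotonin response for full effect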); conditions: Fluo-4 calcium flux, at 10 µM; active compounds read high
[13] = serotonin-gated TRPC4 signal block – cell-based, second counter screen, HEK293 TRPC4/5HT1a, Fluo-4, counter-screen for TRPC4 inhibitor project, confirmation (AID 434978;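 active means primary screen active whose calcium signal fell more than 3 SD beyond the full-serotonin control mean in both duplicate plates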;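 on outcome: serotonin given first at submaximal then at maximal dose after compound preincubation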); conditions: Fluo-4 calcium flux, at 10 µM, serotonin added to trigger calcium flux; active compounds read high
[14] = system: TRPC4 (mouse), co-expressed with 5HT1a in HEK293; experiment: enhancement of serotonin-evoked TRPC4 response – cell-based, second counter screen, HEK293 TRPC4/5HT1a, Fluo-4, counter-screen for TRPC4 potentiator project, confirmation (AID 434979); conditions: Fluo-4 calcium flux, at 10 µM, serotonin added at its EC20 dose; active compounds read high
[15] = nonspecific calcium rise without TRPC4 – cell-based, HEK293 mu-opioid receptor line, counter-screen for TRPC4 activator project, confirmation (AID 449723;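 active means hit in primary screen, with calcium signal over 5 SD above buffer well mean in both duplicates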;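 further: counter screen cells carry the mu-opioid receptor alone and lack TRPC4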); conditions: HEK293 mu-opioid cells, Fluo-4 calcium fluorescence, at 10 µM; active compounds read high
[16] = nonspecific potentiation of DAMGO calcium response – cell-based, HEK293 mu-opioid receptor line, counter-screen for TRPC4 allosteric potentiator project, confirmation (AID 449724;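 active means calcium signal rise more than 3 SD above the low-dose agonist control mean, in both duplicate plates and the primary screen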); conditions: HEK293 mu-opioid receptor cells, Fluo-4 calcium flux, at 10 µM, compound added before EC20 DAMGO stimulus; active compounds read high

CCCCN(CC)CCNC(=O)c1cc2c(C)nc3ccccc3c2o1
active: activation [1] 128% | activation [12] 42.6%
inactive: outcome [2] | outcome [3] | outcome [4] | outcome [5] | outcome [6] | outcome [7] | outcome [8] | outcome [9] | outcome [10] | outcome [11] | outcome [13] | outcome [14] | outcome [15] | outcome [16]

Cc1cc(C)c(CN2CCN(Cc3ccc(C)o3)C(CCO)C2)c(-n2cccn2)c1 (stereo not given)
active: activation [1] 75% | activation [10] 73%
inactive: outcome [2] | outcome [3] | outcome [4] | outcome [5] | outcome [6] | outcome [7] | outcome [8] | outcome [9] | outcome [11] | outcome [12] | outcome [13] | outcome [14] | outcome [15] | outcome [16]

COc1cc(OC)c(CN2CCC(Cc3ccccc3)CC2)cc1Br
active: activation [1] 121% | activation [10] 43.5% | activation [12] 44.9%
inactive: outcome [2] | outcome [3] | outcome [4] | outcome [5] | outcome [6] | outcome [7] | outcome [8] | outcome [9] | outcome [11] | outcome [13] | outcome [14] | outcome [15] | outcome [16]

NCCCn1c(C(=O)c2cc(Cl)c(N)c(Cl)c2)c2ccccc2[n+]1[O-]
inactive: outcome [3] | outcome [4] | outcome [6] | outcome [7] | outcome [8] | outcome [9] | outcome [10] | outcome [11] | outcome [14] | outcome [15] | outcome [16]
active: activation [1] 179% | activation [2] 103% | inhibition [5] 83% | activation [12] 67.1% | inhibition [13] 14%

CCOC(=O)C1(CCOc2ccccc2)CCN(Cc2cnc(C)s2)CC1
inactive: outcome [2] | outcome [3] | outcome [4] | outcome [5] | outcome [6] | outcome [7] | outcome [8] | outcome [9] | outcome [11] | outcome [13] | outcome [14] | outcome [15] | outcome [16]
active: activation [1] 66% | activation [10] 59.5% | activation [12] 5.79%

Cc1ccc(C2N(c3ccc(Cl)c(Cl)c3)C(=O)C3CCCN32)o1 (stereo not given)
active: activation [1] 53% | potentiation [3] 9% | potentiation [4] 22% | activation [12] 13.8% | potentiation [14] 20%
inactive: outcome [2] | outcome [5] | outcome [6] | outcome [7] | outcome [8] | outcome [9] | outcome [10] | outcome [11] | outcome [13] | outcome [15] | outcome [16]

Fc1ccc(-c2nnc(CN3CCN(c4ncc(C(F)(F)F)cc4Cl)CC3)o2)cc1
active: activation [1] 120% | activation [10] 35.5% | activation [12] 23.8%
inactive: outcome [2] | outcome [3] | outcome [4] | outcome [5] | outcome [6] | outcome [7] | outcome [8] | outcome [9] | outcome [11] | outcome [13] | outcome [14] | outcome [15] | outcome [16]

CC1CCCCN1S(=O)(=O)c1ccc(C(=O)N(CCCN(C)C)c2nc3ccc(Br)cc3s2)cc1 (stereo not given)
active: activation [12] 21% | activation [15] 14.9%
inactive: outcome [1] | outcome [2] | outcome [3] | outcome [4] | outcome [5] | outcome [6] | outcome [7] | outcome [8] | outcome [9] | outcome [10] | outcome [11] | outcome [13] | outcome [14] | outcome [16]

CN(C)C(CNC(=S)Nc1cccc(Cl)c1)c1cccnc1 (stereo not given)
inactive: outcome [3] | outcome [4] | outcome [5] | outcome [6] | outcome [7] | outcome [8] | outcome [9] | outcome [10] | outcome [11] | outcome [12] | outcome [13] | outcome [14] | outcome [15] | outcome [16]
active: activation [1] 77% | activation [2] 110%

Cc1cc(C)cc(C(=O)N(CCc2ccccc2)C2=CC3CCC(C2)N3C)c1 (stereo not given)
active: activation [1] 86% | activation [2] 57% | activation [10] 67%
inactive: outcome [3] | outcome [4] | outcome [5] | outcome [6] | outcome [7] | outcome [8] | outcome [9] | outcome [11] | outcome [12] | outcome [13] | outcome [14] | outcome [15] | outcome [16]

Cc1ccccc1N(CC(=O)N/N=C/c1ccc(F)cc1)C(=O)c1ccccc1
inactive: outcome [1] | outcome [2] | outcome [3] | outcome [4] | outcome [5] | outcome [6] | outcome [7] | outcome [8] | outcome [9] | outcome [10] | outcome [11] | outcome [12] | outcome [13] | outcome [14] | outcome [15] | outcome [16]

CC1(C)CC(=O)c2cc(C(=O)NCc3ccco3)c(=O)n(-c3ccc(Cl)cc3)c2C1
active: activation [10] 66.5%
inactive: outcome [1] | outcome [2] | outcome [3] | outcome [4] | outcome [5] | outcome [6] | outcome [7] | outcome [8] | outcome [9] | outcome [11] | outcome [12] | outcome [13] | outcome [14] | outcome [15] | outcome [16]

CCN(CC)CCCOc1ccc(Cl)c(Cl)c1
active: potentiation [3] 31% | potentiation [4] 33% | activation [10] 48% | activation [12] 17.9% | potentiation [14] 21.3%
inactive: outcome [1] | outcome [2] | outcome [5] | outcome [6] | outcome [7] | outcome [8] | outcome [9] | outcome [11] | outcome [13] | outcome [15] | outcome [16]

CCOC(=O)C1(CCc2ccccc2)CCN(Cc2ccc(OC)cc2)CC1
active: activation [1] 101% | activation [10] 77.5%
inactive: outcome [2] | outcome [3] | outcome [4] | outcome [5] | outcome [6] | outcome [7] | outcome [8] | outcome [9] | outcome [11] | outcome [12] | outcome [13] | outcome [14] | outcome [15] | outcome [16]

NC(=O)C1CCCN(CC(O)COCc2ccc(Cl)cc2)C1 (stereo not given)
inactive: outcome [3] | outcome [4] | outcome [5] | outcome [6] | outcome [7] | outcome [8] | outcome [9] | outcome [11] | outcome [13] | outcome [14] | outcome [15] | outcome [16]
active: activation [1] 140% | activation [2] 133% | activation [10] 31.5% | activation [12] 69.7%
